# Inconclusive results are not listed. Where a call stands in place of a potency, no number is given. The source made the active and inactive calls. Unless noted, the call rests on the fitted dose curve; in most records, active means well fitted curve in the direction sought with a large enough effect in the repeat runs; inconclusive means weak or mixed curves; inactive means no such curve, though single readings can be large; an effect the other way counts as inactive or inconclusive.
# Assays:
# [1] = qHTS assay to identify small molecule antagonists of the estrogen receptor alpha (ER-alpha) signaling pathway using the BG1 cell line in the presence of 0.1 nM 17-beta-estradiol - cell viability counter screen (AID 1259241); further: nearly all actives have a fitted effect of over 40% in size; further: potency means the concentration at half of the fitted maximal effect
# Procedure, shortened: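 Following 5 days in phenol red-free medium with charcoal-stripped serum, VM7Luc4E2 cells received test compounds alongside 0.1 nM 17beta-estradiol (final) at 37C for 22 hr. Live cells were then quantified via protease-substrate fluorescence.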
# [2] = qHTS assay to identify small molecule antagonists of the androgen receptor (AR) signaling pathway using the MDA cell line in the presence of 0.5 nM R1881 - cell viability counter screen (AID 1259242); further: nearly all actives have a fitted effect of over 45% in size; further: potency means the concentration at half of the fitted maximal effect
# Procedure, shortened: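 Steps: plate MDA-kb2 cells, rest 5 hr at 37C without CO2; pin in compounds in DMSO; add R1881 to 0.5 nM final; incubate 16 hr; add CellTiter-Fluor, 30 min; read fluorescence.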
# [3] = target: Androgen receptor (Homo sapiens) (UniProt P10275); assay: qHTS assay to identify small molecule antagonists of the androgen receptor (AR) signaling pathway using the MDA cell line in the presence of 0.5 nM R1881 (AID 1259243); further: nearly all actives have a fitted effect of over 50% in size; further: potency means the concentration at half of the fitted maximal effect
# Procedure, shortened: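 Stably transfected MDA-kb2 cells express luciferase from an MMTV promoter bearing both AR and GR response elements. Compounds plus 0.5 nM R1881 (final) were incubated 16 hr at 37C without CO2, then luminescence measured.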
# [4] = target: Estrogen receptor (Homo sapiens) (UniProt P03372); assay: qHTS assay to identify small molecule antagonists of the estrogen receptor alpha (ER-alpha) signaling pathway using the BG1 cell line in the presence of 0.1 nM 17-beta-estradiol (AID 1259244); further: nearly all actives have a fitted effect of over 50% in size; further: potency means the concentration at half of the fitted maximal effect
# Procedure, shortened: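 Antagonist mode: compounds in DMSO are pinned onto VM7Luc4E2 reporter cells, 0.1 nM final 17beta-estradiol is added, and after 22 h at 37C luciferase luminescence is measured with ONE-Glo.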
# [5] = qHTS assay to identify small molecule HDAC inhibitors (AID 1259364); further: potency means the concentration at half of the fitted maximal effect;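 further: wild-type HCT-116 cells with endogenous class I/II HDAC activity; nearly all actives have a fitted effect of over 45% in size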
# Procedure, shortened: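 Cells (HCT-116, wild type) are seeded at 1,500 per well, incubated overnight, treated with compound in DMSO for 2 hr, then developed with HDAC-Glo I/II reagent for 30 min at room temperature.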
# [6] = qHTS assay to identify small molecule HDAC inhibitors - cell viability counter screen (AID 1259365); further: nearly all actives have a fitted effect of over 50% in size; further: potency means the concentration at half of the fitted maximal effect
# Procedure, shortened: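 HCT-116 wild-type, overnight attachment; 2hr drug exposure, 37C; CellTiter-Glo luminescent ATP readout after 30min RT.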
# [7] = qHTS assay to identify small molecule agonists of the sonic hedgehog signaling (Shh) pathway - cell viability counter screen (AID 1259366); further: nearly all actives have a fitted effect of over 50% in size; further: potency means the concentration at half of the fitted maximal effect
# Procedure, shortened: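 Compounds in DMSO were pin-transferred onto 3T3 Gli1-Luc cells that had settled 4hr; plates then stood 24hr at 37C and 5% CO2. One hour before the end, CellTiter-Fluor was added and fluorescence recorded.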
# [8] = qHTS assay to identify small molecule antagonists of the sonic hedgehog signaling (Shh) pathway - cell viability counter screen (AID 1259367); further: nearly all actives have a fitted effect of over 55% in size; further: potency means the concentration at half of the fitted maximal effect
# Procedure, shortened: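 CellTiter-Fluor signal in conditioned medium-stimulated 3T3 Gli1-Luc cells, 23 hr compound exposure, 37C.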
# [9] = qHTS assay to identify small molecule agonists of the sonic hedgehog signaling (Shh) pathway (AID 1259368; calls by dose curve;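 further: NIH/3T3-derived 3T3Gli1-Luc cells carrying a stable Gli1-driven firefly luciferase reporter; series mostly up to about 92 µM; nearly all actives have a fitted effect of over 15% in size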)
# Procedure, shortened: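 Cells of a mouse NIH/3T3 clone stably expressing luciferase under the Gli1 transcriptional response element are exposed to test chemicals for 24 hr at 37 C. Pathway activation is detected as a rise in luminescence.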
# [10] = qHTS assay to identify small molecule agonists of the androgen receptor (AR) signaling pathway in the presence of an antagonist - cell viability counter screen (AID 1259379); further: nearly all actives have a fitted effect of over 25% in size; further: potency means the concentration at half of the fitted maximal effect
# Procedure, shortened: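 Cytotoxicity is assessed by CellTiter-Fluor in MDA-kb2 cells carrying an MMTV-driven luciferase reporter. Cells receive 3.0uM nilutamide plus compounds at 15 concentrations and incubate 16 hr at 37C without CO2 before fluorescence reading.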
# [11] = qHTS assay to identify small molecule antagonists of the estrogen receptor beta (ER-beta) signaling pathway - cell viability counter screen (AID 1259382); further: nearly all actives have a fitted effect of over 55% in size; further: potency means the concentration at half of the fitted maximal effect
# Procedure, shortened: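 Cytotoxicity counter screen multiplexed with the beta-lactamase antagonist assay: GripTite HEK293T ER-beta-bla cells were treated 16 hr with test chemicals in the presence of 1nM 17-beta-estradiol, and viability was measured by CellTiter-Glo.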
# [12] = target: Estrogen receptor (Homo sapiens) (UniProt P03372); assay: qHTS assay to identify small molecule agonists of the estrogen receptor alpha (ER-alpha) signaling pathway in the presence of an antagonist (AID 1259383; calls by dose curve; further: top concentration of the series differs between compounds; nearly all actives have a fitted effect of over 15% in size)
# Procedure, shortened: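 Agonist-mode confirmation in the presence of the ER antagonist ICI-182,780 at 10.0nM final. Breast-derived VM7Luc4E2 reporter cells were exposed to compounds for 22hr, and ERE-driven luciferase was quantified by luminescence.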
# [13] = qHTS assay to identify small molecule agonists or antagonists of the thyroid stimulating hormone receptor (TSHR) signaling pathway - wild type cell line counter screen (AID 1259384; calls by dose curve)
# Procedure, shortened: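 Counter screen in untransfected Hek293: compounds (15-point titration, triplicate) plus phosphodiesterase inhibitor Ro20-1724 added after 18 h plating; 30 min RT. Intracellular cAMP via competitive d2/cryptate immunoassay, 1 h incubation.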
# [14] = target: Thyrotropin receptor (Homo sapiens) (UniProt P16473); assay: qHTS assay to identify small molecule antagonists of the thyroid stimulating hormone receptor (TSHR) signaling pathway (AID 1259385; calls by dose curve; further: nearly all actives have a fitted effect of over 20% in size; further: potency means the concentration at half of the fitted maximal effect)
# Procedure, shortened: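 Antagonist mode: compound-treated TSHR-expressing HEK293 cells were stimulated with 1.5 ng/mL TSH (final) in presence of Ro20-1724 for 30 min at RT. HTRF cAMP detection after 1 h; each compound tested at 15 concentrations, triplicate.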
# [15] = qHTS assay to identify small molecule agonists of the estrogen receptor beta (ER-beta) signaling pathway - cell viability counter screen (AID 1259380); further: nearly all actives have a fitted effect of over 30% in size; further: potency means the concentration at half of the fitted maximal effect
# Procedure, shortened: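 Cytotoxicity is measured in parallel with the reporter screen: after 16 hr compound exposure at 37C and a 2 hr LiveBLAzer step, CellTiter-Glo is added to the same ER-beta-UAS-bla HEK293T wells and luminescence read after 30 min.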
# [16] = qHTS assay to identify small molecule antagonists of the sonic hedgehog signaling (Shh) pathway (AID 1259369; calls by dose curve; further: nearly all actives have a fitted effect of over 45% in size; further: potency means the concentration at half of the fitted maximal effect)
# Procedure, shortened: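 Cells are plated and held 4hr at 37 C, compounds (DMSO) are pinned in, conditioned medium is added to stimulate the pathway, and after 24hr luciferase reagent is added for 30min before luminescence is read.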
# [17] = target: Estrogen receptor beta (Homo sapiens) (UniProt Q92731); assay: qHTS assay to identify small molecule agonists of the estrogen receptor beta (ER-beta) signaling pathway (AID 1259377; active means well fitted activation curve with a large enough effect in the signal ratio in the repeat runs, not every such curve was filed as active; the % refers to the signal ratio; further: potency means the concentration at half of the fitted maximal effect)
# Procedure, shortened: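 qHTS in ER-beta-UAS-bla HEK293T cells: 6 hr settling, then 16 hr compound at 37C, then LiveBLAzer substrate 2 h at RT before fluorescence reading.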
# [18] = target: Estrogen receptor beta (Homo sapiens) (UniProt Q92731); assay: qHTS assay to identify small molecule antagonists of the estrogen receptor beta (ER-beta) signaling pathway (AID 1259378; active means well fitted inhibition curve with a large enough effect in the signal ratio in the repeat runs, not every such curve was filed as active; the % refers to the signal ratio; further: potency means the concentration at half of the fitted maximal effect)
# Procedure, shortened: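 Antagonist mode: compounds added to beta-lactamase reporter HEK293T ER-beta-UAS cells stimulated with E2 (1nM final), 16 hr at 37C. LiveBLAzer B/G FRET substrate, 2 hours room temperature, fluorescence read-out.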
# [19] = target: Androgen receptor (Homo sapiens) (UniProt P10275); assay: qHTS assay to identify small molecule agonists of the androgen receptor (AR) signaling pathway in the presence of an antagonist (AID 1259381; calls by dose curve; further: nearly all actives have a fitted effect of over 15% in size)
# Procedure, shortened: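 Agonist-mode confirmation screen: human MDA-kb2 cells stably expressing luciferase under an MMTV promoter bearing AR and GR response elements, co-treated with 3.0uM nilutamide (final). Luminescence measured after 16hr compound incubation.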
# Sequence of Thyrotropin receptor (Homo sapiens) (P16473 whole entry, looked up): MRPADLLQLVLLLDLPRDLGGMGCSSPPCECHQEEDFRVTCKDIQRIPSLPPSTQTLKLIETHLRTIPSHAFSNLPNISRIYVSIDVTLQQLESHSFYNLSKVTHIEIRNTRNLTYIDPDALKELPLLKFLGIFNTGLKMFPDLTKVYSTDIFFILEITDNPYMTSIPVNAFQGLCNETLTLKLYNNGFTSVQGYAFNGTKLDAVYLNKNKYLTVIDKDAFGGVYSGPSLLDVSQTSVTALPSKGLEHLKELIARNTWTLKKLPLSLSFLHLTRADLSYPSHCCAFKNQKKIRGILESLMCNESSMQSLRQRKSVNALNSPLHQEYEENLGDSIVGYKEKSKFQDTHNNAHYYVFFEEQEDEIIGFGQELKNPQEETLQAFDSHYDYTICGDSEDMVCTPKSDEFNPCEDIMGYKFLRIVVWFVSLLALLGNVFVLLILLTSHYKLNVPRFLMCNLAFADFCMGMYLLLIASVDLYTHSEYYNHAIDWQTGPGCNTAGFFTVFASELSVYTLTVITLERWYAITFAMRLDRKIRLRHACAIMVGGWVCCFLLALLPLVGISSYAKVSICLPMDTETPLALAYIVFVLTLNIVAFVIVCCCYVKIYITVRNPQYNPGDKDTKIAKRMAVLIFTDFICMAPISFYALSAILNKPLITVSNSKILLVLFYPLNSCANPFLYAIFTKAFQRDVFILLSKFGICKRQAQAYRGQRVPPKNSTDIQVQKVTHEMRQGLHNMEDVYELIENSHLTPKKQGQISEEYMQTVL
# Sequence of Estrogen receptor (Homo sapiens) (P03372 whole entry, looked up): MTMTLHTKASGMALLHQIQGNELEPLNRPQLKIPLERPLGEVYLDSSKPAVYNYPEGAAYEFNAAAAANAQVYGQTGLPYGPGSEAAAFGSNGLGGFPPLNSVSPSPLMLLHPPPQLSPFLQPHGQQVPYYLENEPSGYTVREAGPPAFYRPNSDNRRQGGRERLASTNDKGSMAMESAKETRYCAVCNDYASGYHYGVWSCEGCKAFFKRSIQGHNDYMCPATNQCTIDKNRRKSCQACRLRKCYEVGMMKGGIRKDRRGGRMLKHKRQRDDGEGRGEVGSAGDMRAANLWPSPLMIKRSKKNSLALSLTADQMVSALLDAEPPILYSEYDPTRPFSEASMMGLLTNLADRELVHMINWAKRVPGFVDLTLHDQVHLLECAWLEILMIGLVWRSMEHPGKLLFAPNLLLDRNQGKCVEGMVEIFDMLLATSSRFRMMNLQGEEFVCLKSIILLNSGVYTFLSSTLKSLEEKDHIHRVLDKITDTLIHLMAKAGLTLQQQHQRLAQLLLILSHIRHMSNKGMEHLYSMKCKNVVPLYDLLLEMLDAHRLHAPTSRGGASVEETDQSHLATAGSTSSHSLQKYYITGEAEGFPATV
# Sequence of Estrogen receptor beta (Homo sapiens) (Q92731 whole entry, looked up): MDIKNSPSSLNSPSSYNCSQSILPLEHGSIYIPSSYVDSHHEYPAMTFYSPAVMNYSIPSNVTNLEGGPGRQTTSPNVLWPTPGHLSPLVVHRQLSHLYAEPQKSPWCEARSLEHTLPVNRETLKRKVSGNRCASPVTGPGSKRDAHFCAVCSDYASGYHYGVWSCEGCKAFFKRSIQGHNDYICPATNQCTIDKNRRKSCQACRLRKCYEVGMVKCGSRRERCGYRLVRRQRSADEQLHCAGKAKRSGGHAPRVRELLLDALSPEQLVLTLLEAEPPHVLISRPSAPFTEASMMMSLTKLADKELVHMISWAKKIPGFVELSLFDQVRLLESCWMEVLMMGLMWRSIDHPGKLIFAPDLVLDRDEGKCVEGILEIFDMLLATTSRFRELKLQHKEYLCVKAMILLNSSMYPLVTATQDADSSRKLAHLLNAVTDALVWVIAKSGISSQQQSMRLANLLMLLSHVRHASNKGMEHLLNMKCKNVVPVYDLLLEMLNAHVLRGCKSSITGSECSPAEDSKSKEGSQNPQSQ
# Sequence of Androgen receptor (Homo sapiens) (P10275 whole entry, looked up): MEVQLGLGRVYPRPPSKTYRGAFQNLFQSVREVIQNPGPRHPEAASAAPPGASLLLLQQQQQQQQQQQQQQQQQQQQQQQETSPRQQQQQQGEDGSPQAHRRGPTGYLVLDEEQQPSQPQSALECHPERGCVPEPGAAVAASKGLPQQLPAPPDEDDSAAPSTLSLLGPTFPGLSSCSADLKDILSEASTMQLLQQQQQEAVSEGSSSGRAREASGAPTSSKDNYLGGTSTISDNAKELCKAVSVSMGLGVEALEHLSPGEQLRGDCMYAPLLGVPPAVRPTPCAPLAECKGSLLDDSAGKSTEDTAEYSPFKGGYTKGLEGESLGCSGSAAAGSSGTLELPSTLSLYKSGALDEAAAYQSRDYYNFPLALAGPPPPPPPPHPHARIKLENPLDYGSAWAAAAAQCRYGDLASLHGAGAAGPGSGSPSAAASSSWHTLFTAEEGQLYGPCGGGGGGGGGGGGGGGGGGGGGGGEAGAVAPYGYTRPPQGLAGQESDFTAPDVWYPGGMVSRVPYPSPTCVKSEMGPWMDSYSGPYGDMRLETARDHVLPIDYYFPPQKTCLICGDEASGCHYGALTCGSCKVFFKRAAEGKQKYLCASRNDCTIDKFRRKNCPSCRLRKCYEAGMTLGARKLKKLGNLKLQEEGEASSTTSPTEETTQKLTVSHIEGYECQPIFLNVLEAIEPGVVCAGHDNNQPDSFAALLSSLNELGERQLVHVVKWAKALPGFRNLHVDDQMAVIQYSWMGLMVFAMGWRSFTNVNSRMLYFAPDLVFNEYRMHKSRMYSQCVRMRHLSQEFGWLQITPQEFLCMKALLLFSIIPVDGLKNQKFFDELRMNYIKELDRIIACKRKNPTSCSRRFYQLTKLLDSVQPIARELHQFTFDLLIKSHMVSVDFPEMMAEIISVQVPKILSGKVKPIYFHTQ
Structure (SMILES),Potency [1],Potency [2],Potency [3],Potency [4],Potency [5],Potency [6],Potency [7],Potency [8],Potency [9],Potency [10],Potency [11],Potency [12],Potency [13],Potency [14],Potency [15],Potency [16],Potency [17],Potency [18],Potency [19]
CC#C[C@]1(O)CC[C@H]2[C@@H]3C[C@H](C)C4=CC(=O)CC[C@]4(C)[C@H]3CC[C@@]21C,inactive,inactive,inactive,inactive,inactive,inactive,inactive,inactive,inactive,inactive,inactive,inactive,inactive,inactive,–,–,–,–,–
O=c1[nH]c2cc(Cl)ccc2n1C1CCNCC1,inactive,inactive,inactive,–,inactive,–,–,inactive,inactive,inactive,inactive,inactive,inactive,inactive,inactive,–,–,–,–
C[C@]12CC[C@H]3[C@@H](CCC4=CC(=O)CC[C@@H]43)[C@@H]1CC[C@@H]2OC(=O)CCc1ccco1,inactive,inactive,inactive,–,–,inactive,inactive,inactive,inactive,inactive,inactive,–,inactive,–,inactive,inactive,2.66 µM (active),–,–
CC(=O)[O][Pb]([c]1ccccc1)([c]1ccccc1)[c]1ccccc1,21.7 µM (active),6.11 µM (active),0.969 µM (active),inactive,–,61.1 µM (active),0.486 µM (active),0.77 µM (active),inactive,7.7 µM (active),5.45 µM (active),inactive,inactive,24.3 µM (active),4.86 µM (active),0.386 µM (active),–,0.969 µM (active),–
N#CC(C#N)=NNc1cccc(Cl)c1,12.2 µM (active),2.43 µM (active),1.54 µM (active),1.09 µM (active),24.3 µM (active),inactive,27.3 µM (active),27.3 µM (active),inactive,1.93 µM (active),–,inactive,inactive,inactive,15.4 µM (active),1.09 µM (active),–,–,–
O=C(NC(=O)c1ccccc1Cl)Nc1ccc(OC(F)(F)F)cc1,inactive,inactive,inactive,–,–,inactive,inactive,inactive,inactive,inactive,inactive,–,inactive,inactive,inactive,inactive,inactive,inactive,–
C[C@@H]1CC2=CC(=O)CC[C@@H]2[C@H]2CC[C@@]3(C)[C@@H](CC[C@]3(C)O)[C@@H]21,inactive,inactive,inactive,–,inactive,–,inactive,inactive,inactive,inactive,inactive,–,inactive,–,inactive,–,–,–,–
S=C=Nc1ccccc1,inactive,inactive,inactive,inactive,inactive,inactive,inactive,inactive,inactive,inactive,inactive,–,–,–,–,inactive,–,inactive,inactive
